The target of assay [1] is T1, Hexokinase-4 (Homo sapiens) + Glucokinase regulatory protein (Homo sapiens) (UniProt P35557+Q14397). Nature of the assay: qHTS assay for inhibitors of recombinant human GCK-GKRP interaction: ADP-Glo assay (AID 743206).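 Note: plate controls were DMSO plus enzyme for no effect and no enzyme for full effect.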 The essentials: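 GST-GCK and FLAG-GKRP (15 nM each in the dispensed mix, with 2 uM S6P) react with 0.4 mM ATP and 5 mM glucose (final) in Hepes pH 7.6 for 60 min at room temperature. ADP is measured by ADP-Glo luminescence.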
T1 sequence (P35557 whole entry, looked up): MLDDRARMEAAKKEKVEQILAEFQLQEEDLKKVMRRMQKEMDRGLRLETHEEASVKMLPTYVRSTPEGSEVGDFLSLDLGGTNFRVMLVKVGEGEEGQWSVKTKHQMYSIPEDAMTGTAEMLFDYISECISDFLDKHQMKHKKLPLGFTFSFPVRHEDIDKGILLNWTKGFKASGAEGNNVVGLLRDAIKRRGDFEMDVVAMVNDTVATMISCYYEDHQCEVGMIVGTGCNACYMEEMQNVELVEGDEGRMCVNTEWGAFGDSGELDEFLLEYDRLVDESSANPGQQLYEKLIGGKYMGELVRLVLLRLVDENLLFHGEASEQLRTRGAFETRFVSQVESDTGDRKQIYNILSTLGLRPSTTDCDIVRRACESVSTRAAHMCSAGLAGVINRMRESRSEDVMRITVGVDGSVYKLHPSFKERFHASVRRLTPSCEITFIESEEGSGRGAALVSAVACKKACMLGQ
T1 sequence (Q14397 whole entry, looked up): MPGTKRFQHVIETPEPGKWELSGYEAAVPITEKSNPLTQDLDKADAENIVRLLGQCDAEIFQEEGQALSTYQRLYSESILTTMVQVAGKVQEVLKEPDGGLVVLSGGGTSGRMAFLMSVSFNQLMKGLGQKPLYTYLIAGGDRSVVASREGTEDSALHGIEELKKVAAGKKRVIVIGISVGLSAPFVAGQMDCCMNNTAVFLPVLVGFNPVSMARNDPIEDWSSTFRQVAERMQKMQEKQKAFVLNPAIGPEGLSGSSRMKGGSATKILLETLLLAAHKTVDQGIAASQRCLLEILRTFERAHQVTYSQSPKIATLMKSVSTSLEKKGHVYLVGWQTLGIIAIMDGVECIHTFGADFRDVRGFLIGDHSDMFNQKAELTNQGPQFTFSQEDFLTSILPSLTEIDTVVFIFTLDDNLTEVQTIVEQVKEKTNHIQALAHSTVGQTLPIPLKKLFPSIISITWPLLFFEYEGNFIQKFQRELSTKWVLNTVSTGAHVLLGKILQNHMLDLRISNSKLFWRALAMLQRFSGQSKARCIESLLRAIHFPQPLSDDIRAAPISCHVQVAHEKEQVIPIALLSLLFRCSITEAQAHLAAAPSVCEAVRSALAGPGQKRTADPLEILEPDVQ

For assay [2], the target named is T1, Hexokinase-4 (Homo sapiens) + Glucokinase regulatory protein (Homo sapiens). The experiment in a line: qHTS assay for inhibitors of recombinant human GCK-GKRP interaction: HTRF assay (AID 743207).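 Note: 0% = DMSO with GCK present and -100% = DMSO wells lacking GCK.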 The essentials:
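HTRF read-out (ex 320 nm; 615/665 nm emission) after 60 min RT equilibration of 5 nM GST-GCK, 5 nM FLAG-GKRP, 2 uM S6P, compound and anti-FLAG/anti-GST detection antibodies; signal normalized between DMSO wells with and without GCK.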

A short description of assay [3]: qHTS Assay for Identifying Gametocytocidal Compounds (AID 743244).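 Note: % is set by controls: 0 for no effect and ±100 for the full control effect; actives lower the fluorescent signal which means gametocytes are killed.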 The settings on record: P. falciparum 3D7 stage III-V gametocytes, alamarBlue, 72 h; max response: stronger effect = lower value. The essentials: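 Compounds are pinned into medium, gametocytes (stage III–V, 3D7, 20,000 cells/well) added, and plates held 72 h at 37 °C in 5% CO2. AlamarBlue follows for 24 h before fluorescence reading.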

Assay [4] is described as follows: qHTS assay for cell viability of HEK293 cells (AID 743288). Note: % is set by controls: 0 for no effect and ±100 for the full control effect; nearly all actives have a fitted effect of over 50% in size. Conditions: ATP luminescence (CellTiter-Glo), 18 h; max response: stronger effect = lower value. The essentials: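 Environmental chemicals tested in qHTS format against parental HEK293 cells; 18 h treatment, 37 C; read-out ATP luminescence (CellTiter-Glo), 30 min RT development.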
The nature of assay [5]: qHTS assay for cell viability of the p53RE-bla HCT-116 cell line (AID 743292). Note: % is set by controls: 0 for no effect and ±100 for the full control effect; nearly all actives have a fitted effect of over 55% in size. The essentials: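 ATP-based luminescent viability (CellTiter-Glo, 30 min RT) after 16 h compound treatment at 37 C of p53RE-bla HCT-116 cells, seeded at 4,000 cells/well and rested 5 h before dosing.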
Assay [6] can be described thus: qHTS profiling of the MIPE4 collection as inhibitors of Plasmodium falciparum (3D7) proliferation (AID 743344; call rule not given here;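 note: scaled between DMSO vehicle wells and 0.29 µM artemisinin as full inhibition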). The settings on record: P. falciparum 3D7 in erythrocytes, SYBR Green DNA fluorescence, 72 h; at 28.5 µM (top of the series) unless noted. The essentials: (§1)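 Erythrocytes infected with P. falciparum (0.3% parasitemia, 2.5% hematocrit) incubated with compounds 72 h at 37 C, 5% CO2. Lysis with saponin/Triton buffer containing SYBR Green I, overnight at room temperature in the dark; DNA fluorescence (485/535 nm) normalised to 0.29 uM artemisinin and DMSO.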

Assay [7] is described as follows: qHTS profiling of the MIPE4 collection as inhibitors of Plasmodium falciparum (DD2) proliferation (AID 743345; call rule not given here). Conditions: P. falciparum Dd2 in erythrocytes, SYBR Green DNA, 72 h; at 28.5 µM (top of the series) unless noted. The essentials: as §1
Assay [8] in a line: qHTS profiling of the MIPE4 collection as inhibitors of Plasmodium falciparum (DD2) proliferation (Rep 2) (AID 743346; call rule not given here). The settings on record: P. falciparum Dd2 in erythrocytes, SYBR Green DNA, 72 h; at 28.5 µM (top of the series) unless noted. The essentials:
as §1

Assay [9] in a line: qHTS profiling of the MIPE4 collection as inhibitors of Plasmodium falciparum (HB3) proliferation (AID 743347; call rule not given here;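 note: plate controls were DMSO vehicle wells for no effect and artemisinin wells for full effect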). Conditions: P. falciparum HB3 in erythrocytes, SYBR Green DNA, 72 h; at 28.5 µM (top of the series) unless noted. The essentials:
as §1

Assay [10] can be described thus: High-throughput drug toxicity screening in the BPDCN cell line Gen2.2 (AID 1224824; call rule not given here;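 note: cells exposed to compounds for 48 h before reading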). The settings on record: Gen2.2 BPDCN cells; at 45.8 µM (top of the series) unless noted. The essentials: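 CellTiter-Glo luminescence after 48 h compound exposure of Gen2.2 cells; percent activity set with DMSO as 100% and bortezomib (9.2 uM final) as 0%. Cells seeded at 500 per well, RPMI + 10% FBS, 37 °C.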

A short description of assay [11]: High-throughput drug toxicity screening in the BPDCN cell line Cal-1 (AID 1224825; call rule not given here). Conditions: Cal-1 BPDCN cell viability, qHTS; at 45.8 µM (top of the series) unless noted. The essentials: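 Exponentially growing Cal-1 cells, 500 per well in phenol red-free RPMI with 10% FBS, were exposed to compounds for 48 h at 37 °C, 5% CO2. Viability was read by CellTiter-Glo luminescence and normalised to DMSO (100%) and 9.2 uM bortezomib (0%).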

Assay [12] can be described thus: qHTS assay for measurement of the activity of small molecule inhibitors on Zika virus induced Caspase-3 activity in human iPSC derived neural progenitor cells (hNPCs) (AID 1224857). Note: % of control where 0% means no effect; nearly all actives have a fitted effect of over 65% in size. The essentials: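 Pretreat hNPCs with compound 1 h; infect ZIKV 2 FFU/cell; 6 h 37 C, 5% CO2; Caspase-Glo 3/7, 30 min RT; luminescence; normalize to no-virus and virus-only wells.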
Assay [13] in a line: qHTS assay for measurement of the activity of small molecule inhibitors on Zika virus induced Caspase-3 activity in human astrocytoma cells (AID 1224859).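 Note: plate controls were ZIKV-infected untreated cells for no effect and uninfected cells for full effect.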 The essentials:
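Human SNB-19 astrocytoma cells in RPMI 1640 with 10% FBS receive compound one hour ahead of Zika virus at 2 FFU/cell. After 6 h infection, caspase-3/7 activity is detected by Caspase-Glo luminescence.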

Assay [14] in a line: qHTS Screen of the MIPE 4.0 Collection Against Ewings Sarcoma (TC71) (AID 1259253). Note: nearly all actives have a fitted effect of over 40% in size. Note: potency is the fitted concentration of half-maximal effect. The essentials: (§2)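 Compound titrations go onto adherent log-phase cells 4 h after seeding, incubate 48 h at 37C, then CellTiter-Glo luminescence reports viability relative to DMSO and cell-free controls.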
Assay [15] can be described thus: qHTS Screen of the MIPE 4.0 Collection Against Ewings Sarcoma (EW8) (AID 1259255).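 For viability: 100% = DMSO-treated cells and 0% = medium-only wells without cells.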 Note: nearly all actives have a fitted effect of over 35% in size. Note: potency is the fitted concentration of half-maximal effect. The essentials:
as §2

Assay [16] is described as follows: qHTS Screen of the MIPE 4.0 Collection Against Ewings Sarcoma (TC32) (AID 1259256). Note: nearly all actives have a fitted effect of over 45% in size. Note: potency is the fitted concentration of half-maximal effect. The essentials: as §2
Assay [17] can be described thus: qHTS Screen of the MIPE 4.0 Collection Against Ewings Sarcoma (RDES) (AID 1259252). Note: nearly all actives have a fitted effect of over 35% in size. Note: potency is the fitted concentration of half-maximal effect. The essentials:
as §2

The structures appear in SMILES notation. Values joined by “and” are separate entries in the source; they are usually repeats but may differ in a detail not shown here. Equal entries are not always repeated. Records with an inconclusive call do not appear. Active and inactive are the calls of the source. Unless noted, calls come from the whole dose curve; as a rule, active = well fitted curve in the direction sought with a large enough effect; inconclusive = small, poorly fitted or top-dose-only effect, or another doubt; inactive = no such curve, though single readings can be large; an effect the other way counts as inactive or inconclusive.

For the compound `Cc1cn([C@H]2C=C[C@@H](CO)O2)c(=O)[nH]c1=O`, the Potency result in [1], in assay [2], in assay [5], in assay [12], in [13] and in assay [14] was “inactive” throughout. In addition, the Potency result in [15] and in assay [16] was “inactive” each time. The max response in assay [3] was 12.3% (inactive) and 14% (inactive); in assay [4] it was -5.34% (inactive) and -4.2% (inactive) and -3.76% (inactive). The compound further had a parasite growth, % of DMSO control in assay [6] of 325% [at 57.5 µM]. In assay [7], the parasite growth remaining, % of DMSO control (lower = more inhibition) worked out at 112% [at 57.5 µM]. The parasite growth, % of control (lower = inhibition) in assay [8] is 140% [at 57.5 µM]. In [9], this compound registered a growth, % of control of 618% [at 57.5 µM]. For the same compound, the cell viability, % of control (lower = more cytotoxic) in [10] turned out to be 82.4% [at 92.2 µM]. The viability (% of control) in [11] was 100% [at 92.2 µM].

Consider `COc1ccc(C2CNC(=O)C2)cc1OC1CCCC1` (stereo unspecified), for which the Potency result in assay [2], in assay [12], in [13], in assay [17], in assay [14] and in [15] was “inactive” each time. For the same compound, the Potency result in assay [16] was “inactive”. Moreover, the max response in assay [3] is 8.29% (inactive) and 32.6% (inactive). For the same compound, the parasite growth, % of DMSO control in assay [6] was found to be 109%. Further, the parasite growth remaining, % of DMSO control (lower = more inhibition) in assay [7] is 101%. Moreover, in assay [8], the parasite growth, % of control (lower = inhibition) is 116%. This compound returned a growth, % of control in assay [9] of 98.4%. The cell viability, % of control (lower = more cytotoxic) in [10] was found to be 170%. The viability (% of control) in [11] amounted to 117%.

Take `CN(C)CCCN1c2ccccc2CCc2ccc(Cl)cc21`: the Potency result in assay [2], in assay [12] and in assay [13] was “inactive” each time. Besides, the parasite growth, % of DMSO control in [6] came to 19.3%. For the same compound, in [7], the parasite growth remaining, % of DMSO control (lower = more inhibition) worked out at 12%. Besides, the parasite growth, % of control (lower = inhibition) in assay [8] was 24.6%. In addition, in assay [9], the growth, % of control amounted to 21.5%. Also, the cell viability, % of control (lower = more cytotoxic) in [10] is 29.4%. Besides, the viability (% of control) in [11] stood at 11.8%. Also, the Potency is 662 nM (active) in assay [17], 743 nM (active) in assay [14], 2960 nM (active) in [15] and 2960 nM (active) in assay [16].

As for `CC(=O)OCC(CCn1cnc2cnc(N)nc21)COC(C)=O`, the max response in assay [3] was 13.8% (inactive). The same compound gave a parasite growth, % of DMSO control in [6] of 99.1%. Also, the parasite growth remaining, % of DMSO control (lower = more inhibition) in [7] was 136%. Besides, the parasite growth, % of control (lower = inhibition) in assay [8] worked out at 91.8%. Moreover, the growth, % of control in [9] was 98.2%. The cell viability, % of control (lower = more cytotoxic) in assay [10] worked out at 153%. The viability (% of control) in assay [11] is 106%. The Potency entry in assay [12], in assay [13], in assay [17], in assay [14], in assay [15] and in assay [16] was “inactive” each time.

For the origin of these results see PubChem BioAssay (NCATS).
